The record followed here is PubChem BioAssay (NCI).

Among the test systems are HCT-15 colon; SNB-75 CNS; SNB-19 CNS; U251 CNS; PC-3 prostate; SK-MEL-5 melanoma; UACC-62 melanoma; SK-MEL-28 melanoma; SK-MEL-2 melanoma; EKVX NSCLC; SN12C renal; UO-31 renal; TK-10 renal; ACHN renal; CAKI-1 renal; A498 renal; CCRF-CEM leukemia; LOX IMVI melanoma; MOLT-4 leukemia; HT29 colon.
Common to all, as to test: NCI-60 one-dose screen, 48 h (100 = growth as untreated, 0 = no growth, -100 = all killed)
Common to all, as to conditions: 10 µM unless noted

About 83,000 compounds went through this panel and 20% of them were active in at least one assay; those are over-represented in the sample as a whole.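 For each line, cells grew in 96-well plates with the test compound present at a single concentration for 48 hours.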 Unmarked numbers belong to inactive results. Calls of active or inactive are those of the source. The calls were made as follows: active = growth percent below 10; inactive = the rest.

As for `Cc1cc(N(CCCNc2ccnc3cc(Cl)ccc23)Cc2ccccn2)nc(N2CCOCC2)n1`, the growth is 87.3% in the assay on HCT-15 colon; 69.2% with SNB-75 CNS; 93.9% with SNB-19 CNS; 94.8% with U251 CNS; 74% in the assay with PC-3 prostate; 105% in the assay on SK-MEL-5 melanoma. In addition, the growth in the assay on UACC-62 melanoma is 106%; with SK-MEL-28 melanoma, 106%; in the assay with SK-MEL-2 melanoma, 97.9%; in the assay with EKVX NSCLC it was 89.5%; in the assay on SN12C renal, 95.6%; in the assay on UO-31 renal, 63.9%. Besides, the growth with TK-10 renal was 110%; in the assay with ACHN renal it was 101%; in the assay with CAKI-1 renal, 87.8%; in the assay on A498 renal, 92.5%; with CCRF-CEM leukemia, 86%.

`Nc1nc(N)c(-c2ccc(Cl)cc2)c(/C=C/c2ccc([N+](=O)[O-])cc2)n1`: the growth in the assay on HCT-15 colon is 66.3%; in the assay on SNB-75 CNS, 78.3%; in the assay on SNB-19 CNS, 75%; in the assay with U251 CNS it was 82.9%; in the assay with PC-3 prostate, 32.4%; in the assay with SK-MEL-5 melanoma, 79.6%. Further, the growth is 83.1% in the assay on UACC-62 melanoma; 60.6% in the assay on LOX IMVI melanoma; 95.7% in the assay on SK-MEL-28 melanoma; 88.7% with SK-MEL-2 melanoma; 93.6% in the assay on SN12C renal; 41.7% in the assay on UO-31 renal. The growth in the assay on TK-10 renal is 109%; in the assay with ACHN renal, 90.8%; with CAKI-1 renal it was 86.3%; in the assay on A498 renal, -3.32% (active); with CCRF-CEM leukemia, 34.8%; in the assay on MOLT-4 leukemia it was 27.6%.

With `Cc1cc(Cl)nc(N(CCCNc2ccnc3cc(Cl)ccc23)Cc2ccccn2)n1`, the growth was 35.2% with HCT-15 colon; 64.1% with SNB-75 CNS; 66.5% with SNB-19 CNS; 43.9% in the assay with U251 CNS; 54.2% in the assay with PC-3 prostate; 34.1% in the assay on SK-MEL-5 melanoma. Further, the growth in the assay on UACC-62 melanoma was 55.9%; with SK-MEL-28 melanoma it was 68%; in the assay with SK-MEL-2 melanoma, 64.2%; with EKVX NSCLC, 64.7%; in the assay on SN12C renal, 52.6%; in the assay with UO-31 renal it was 27.2%. The growth in the assay with TK-10 renal was 66.1%; in the assay on ACHN renal, 54.2%; with CAKI-1 renal, 48.5%; in the assay with A498 renal, 30.4%.

With `CC(/C=N/NC(=O)c1cc(-c2ccco2)[nH]n1)=C\c1ccccc1`, the growth with HT29 colon is 113%; with SNB-75 CNS, 66.8%; in the assay on SNB-19 CNS, 100%; in the assay with U251 CNS, 96.7%; with PC-3 prostate, 92.1%; with SK-MEL-5 melanoma it was 98.8%. Also, the growth in the assay on UACC-62 melanoma is 94%; in the assay with LOX IMVI melanoma it was 97.9%; in the assay on SK-MEL-28 melanoma, 104%; in the assay with EKVX NSCLC it was 89.2%; in the assay on SN12C renal, 95%; in the assay with UO-31 renal, 96.8%. For the same molecule, the growth with TK-10 renal was 123%; in the assay on ACHN renal it was 93.1%; in the assay on CAKI-1 renal, 80.8%; in the assay with A498 renal, 110%; in the assay with CCRF-CEM leukemia, 92.3%; in the assay with MOLT-4 leukemia, 96.6%.

Regarding `O=S(=O)(Nc1ccsc1-c1nc(-c2ccccc2)no1)c1cc(Cl)cc(Cl)c1`, the growth in the assay with HT29 colon was 98.5%; in the assay on SNB-75 CNS, 73%; in the assay on SNB-19 CNS, 98.8%; with U251 CNS it was 97.8%; in the assay on PC-3 prostate, 86.7%; in the assay on SK-MEL-5 melanoma it was 93.5%. Besides, the growth is 83.6% in the assay with UACC-62 melanoma; 96.5% in the assay with LOX IMVI melanoma; 88.2% in the assay with SK-MEL-28 melanoma; 105% in the assay with SK-MEL-2 melanoma; 95.6% in the assay with EKVX NSCLC; 91.3% with SN12C renal. Also, the growth in the assay with UO-31 renal is 83.2%; in the assay with TK-10 renal, 102%; with ACHN renal it was 98.2%; with CAKI-1 renal, 86.9%; with A498 renal, 91.1%; in the assay on CCRF-CEM leukemia, 101%. In the assay on MOLT-4 leukemia, the growth was 104%.

With `Clc1ccc(-c2nnc(Cn3ccnc3)o2)cc1`, the growth was 102% in the assay with HT29 colon; 91.8% with SNB-75 CNS; 95.5% in the assay on SNB-19 CNS; 106% in the assay with U251 CNS; 97.2% in the assay on PC-3 prostate; 112% in the assay on SK-MEL-5 melanoma. The growth in the assay on UACC-62 melanoma was 90.2%; with LOX IMVI melanoma, 112%; in the assay on SK-MEL-28 melanoma it was 106%; with EKVX NSCLC, 104%; in the assay with SN12C renal it was 90.1%; in the assay on UO-31 renal it was 87%. The growth with TK-10 renal is 128%; in the assay on ACHN renal, 98.9%; in the assay with CAKI-1 renal, 82.3%; in the assay on A498 renal it was 96.1%; with CCRF-CEM leukemia, 107%; in the assay with MOLT-4 leukemia, 96.5%.

With `Cl.Fc1c[c-]c(-c2ccccn2)c(F)c1.[Pt].c1ccc([PH+](c2ccccc2)c2ccccc2[PH+](c2ccccc2)c2ccccc2)cc1`, the growth with HT29 colon was -63.3% (active); in the assay with SNB-75 CNS it was -98.3% (active); with SNB-19 CNS it was -94.9% (active); in the assay with U251 CNS it was -87.8% (active); in the assay on PC-3 prostate, -86.6% (active); in the assay with SK-MEL-5 melanoma, -97.2% (active). The growth was -85.6% (active) in the assay with UACC-62 melanoma; -92.6% (active) with LOX IMVI melanoma; -94.5% (active) with SK-MEL-28 melanoma; -82.1% (active) with SK-MEL-2 melanoma; -94.8% (active) in the assay with EKVX NSCLC; -81.3% (active) with SN12C renal. Further, the growth in the assay with UO-31 renal was -98.8% (active); with TK-10 renal, -87.2% (active); in the assay on ACHN renal it was -100% (active); in the assay on CAKI-1 renal, -90.5% (active); in the assay with CCRF-CEM leukemia, -43.6% (active); in the assay with MOLT-4 leukemia, -28.3% (active).

In the case of `COc1ccc(N(C)c2nc(Cl)nc3cnn(C)c23)cc1`, the growth in the assay on HT29 colon was -9.42% (active); in the assay with SNB-75 CNS, 18.7%; in the assay on SNB-19 CNS, 29.7%; in the assay on U251 CNS, 17.8%; with PC-3 prostate, 16.2%; in the assay on SK-MEL-5 melanoma, -25.2% (active). The growth is 32% with UACC-62 melanoma; 18.7% with LOX IMVI melanoma; 58.2% in the assay on SK-MEL-28 melanoma; 22.2% in the assay with SK-MEL-2 melanoma; 46.1% in the assay on EKVX NSCLC; 27.8% in the assay with SN12C renal. Further, the growth with UO-31 renal is 34%; with TK-10 renal, 50.9%; in the assay on ACHN renal, 23.9%; in the assay on CAKI-1 renal it was 22.9%; with A498 renal it was -9.16% (active); in the assay on CCRF-CEM leukemia, 13%. Further, in the assay with MOLT-4 leukemia, the growth is 14.9%.
